Measured values: PubChem BioAssay (NCATS)
Results filed as inconclusive are left out. Active and inactive are the calls of the source. Unless noted, the call rests on the fitted dose curve; in most records, active means well fitted curve in either direction with a large enough effect (not every such curve was filed as active); inconclusive means small, poorly fitted or top-dose-only effect, or another doubt; inactive means flat fitted curve, though single readings scatter.

Columns and labels:
[1] = target: Lysosomal acid glucosylceramidase (Homo sapiens) (UniProt P04062); assay: Glucocerebrosidase-p2 (AID 348; in the data active means potency below about 10 µM; further: potency means the concentration at half of the fitted maximal effect); settings: purified GBA, blue fluorogenic substrate, 40 min
How it was run: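 Normal human glucocerebrosidase (0.2 nM) with blue fluorogenic substrate (80 uM final) in citrate/phosphate pH 5.9 with 10mM sodium taurocholate, 0.01% tween-20; 40 min RT, NaOH/glycine stop; fluorescence Ex 365/Em 440; AC50 from a titration from 0.6 nM upwards.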

[2] = AP1 Signaling Pathway (AID 357); settings: ME-180 AP-1-bla reporter, EGF-induced, beta-lactamase ratio, 5 h; at 7.69 µM (top of the series) unless noted; further: on the % scale 0 is the no-effect control and ±100 the full control effect
How it was run: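 Modulation of EGF-driven AP-1 transcription was assessed with a beta-lactamase reporter in ME-180 cells. Compound and EC50 EGF were co-incubated 5 hours at 37 °C before 2.5-hour CCF4 loading at room temperature and dual-emission reading.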

[3] = target: Cytochrome P450 1A2 (Homo sapiens) (UniProt P05177); assay: p450-cyp1a2 (AID 410; calls by dose curve; further: potency means the concentration at half of the fitted maximal effect;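 on activity change, negative = inhibition: -100% = full effect of reference inhibitor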); settings: recombinant CYP1A2, luciferin-ME demethylation, luminescence; series mostly up to 57 µM
How it was run: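 20nM CYP1A2, 100uM Luciferin-ME (=Km), 100mM KPO4; cpd 10 min RT; +NADPH regen, 60 min RT; stop/detect 20 min; luminescence. Normalized to furafylline 57 uM = full inhibition.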

[4] = NFAT Signaling Pathway (AID 444); settings: Jurkat NFAT-bla M1, carbachol, beta-lactamase ratio, 5 h; at 7.69 µM (top of the series) unless noted;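 further: carbachol stimulus at about its EC50 of 1 µM final; on the % scale 0 is the no-effect control and ±100 the full control effect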
How it was run: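 Jurkat cells carrying an NFAT-driven β-lactamase reporter and co-transfected muscarinic M1 receptor were treated with compound plus carbachol (1 uM final, an EC50 level) for 5 h at 37 °C. CCF4 loading followed for 1 h at RT; 460/530 nm ratio gave %activity.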

[5] = Stat Signaling Pathway (AID 446); settings: ME-180 SIE beta-lactamase reporter, IL-6 stimulated, 5 h; at 7.69 µM (top of the series) unless noted;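 further: ME-180 cervical cancer cells given 40 pM IL-6 alongside compound; SIE-controlled beta-lactamase reporter measured as 460/530 nm FRET emission ratio; on the % scale 0 is the no-effect control and ±100 the full control effect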
How it was run: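 Emission at 460 and 530 nm (excitation 405 nm) reports SIE-controlled beta-lactamase in ME-180 cells. Cells received compound with 40 pM IL-6 for 5 hrs at 37 C; data scaled between 300 pM IL-6 and 125 nM JAK-inhibitor controls.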

[6] = target: Glucocorticoid receptor (Homo sapiens) (UniProt P04150); assay: GR-GFP Redistribution (AID 450;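 active means compounds whose dose series gives a full or clear partial fitted curve of increased nuclear translocation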; further: potency means the concentration at half of the fitted maximal effect); settings: U2OS GR-GFP nuclear translocation, laser cytometry, 2 h
[7] = target: Glucocorticoid receptor (Homo sapiens) (UniProt P04150); assay: GR-EFC Redistribution (AID 451; calls by dose curve; further: potency means the concentration at half of the fitted maximal effect); settings: CHO-K1 GR-EFC translocation, beta-gal luminescence, 2 h
How it was run: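 CHO-K1 cells stably expressing nuclear-localized β-gal enzyme acceptor and GR fused C-terminally to the enzyme donor fragment; ligand-driven nuclear translocation restores β-gal by complementation. Compounds titrated up to 46 uM final, 2 h at 37 °C; luminescence read.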

[8] = target: 3',5'-cyclic-AMP phosphodiesterase 4B (Homo sapiens) (UniProt Q07343); assay: qHTS Assay for Inhibitors of PDE-IV (AID 607; active means well fitted activation curve with a large enough effect in the main read-out, with a control signal flat, not every such curve was filed as active; further: % of control where 0% means no effect); settings: HEK293 ACTOne CNG channel cells, membrane potential fluorescence; series mostly up to 22.9 µM
How it was run: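 The readout is membrane depolarisation from a cAMP-sensing CNG channel, detected with a potential dye at ex 535/em 590. Cells were HEK293-derived (endogenous PDE-IV) at 1000 cells/well, titrated up to 22.9 uM final.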

[9] = Confirmation and Secondary Assay for Modulators of Hemoglobin Beta Chain Splicing at IVS2 654 locus (AID 910; active means well fitted curve in the direction sought with a large enough effect; an effect the other way counts as inactive or inconclusive;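 further: per-well total GFP intensity by laser scanning cytometry after 2-day treatment; % of control where 0% means no effect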); settings: HeLa EGFP-654 splicing reporter, GFP fluorescence, 48 h; series mostly up to 38.3 µM
How it was run: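 HeLa cells stably carrying EGFP interrupted by mutant beta-globin IVS2-654 intron (CMV-driven) were treated with compound for 2 days at 37C; corrected splicing was scored as total peak GFP intensity per well (488 nm excitation, 500-520 nm emission).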

[10] = Confirmation and Secondary Assay for Modulators of Hemoglobin Beta Chain Splicing at IVS2 705 locus (AID 930; active means well fitted curve in the direction sought with a large enough effect; an effect the other way counts as inactive or inconclusive;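 further: HeLa cells stably expressing the EGFP-705 splicing reporter; % of control where 0% means no effect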); settings: HeLa EGFP-705 splicing reporter, GFP fluorescence, 48 h; series mostly up to 38.3 µM
How it was run: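 Restored EGFP fluorescence after 2-day compound exposure reports splicing correction in IVS2-705 EGFP reporter HeLa cells; positive control was 500 nM splice-blocking PNA oligo. Signal measured as well total peak GFP intensity (488 nm excitation).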

[11] = qHTS Assay for Lipid Storage Modulators (AID 1519; calls by dose curve); settings: Drosophila S3 cells, BODIPY lipid droplet/cell ratio, laser cytometry, cells loaded with oleic acid; for activity change, negative = inhibition: at 57.5 µM (top of the series)
How it was run: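 Cells seeded at 5,000 per well were treated with compounds over a concentration series and loaded with oleic acid (400 uM, as added). Lipid droplet fluorescence (488 nm excitation, 500-530 nm channel) was read by laser-scanning cytometry and normalized to 20 uM Triacsin C.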

[12] = Primary qHTS for small molecule stabilizers of the endoplasmic reticulum resident proteome: Secreted ER Calcium Modulated Protein (SERCaMP) assay (AID 1508630; active means well fitted curve in the direction sought with a large enough effect; an effect the other way counts as inactive or inconclusive; further: on the % scale 0 is the no-effect control and ±100 the full control effect); settings: SH-SY5Y GLuc-SERCaMP (Gaussia luciferase released on ER calcium loss) secretion, thapsigargin, luminescence; series mostly up to 38.4 µM
How it was run: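 The SH-SY5Y reporter protocol was run at 3 concentrations up to 38.3 uM (primary) or 11 concentrations (follow-up): 16 h compound, 100 nM thapsigargin for 4 h, then extracellular luciferase luminescence.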

[13] = target: Mitogen-activated protein kinase 10 (Mus musculus) (UniProt Q61831); assay: JNK3 AlphaScreen Assay (AID 530); settings: JNK3 lysate, c-Jun phosphorylation; series mostly up to 57.1 µM
How it was run: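 Biotinylated GST-cJun(1-79) served as substrate for JNK3 in HepG2 lysates stimulated with IL-1beta and TNF-alpha. ATP was 10 uM final, pH 7.6. Ser73 phosphorylation was quantified by AlphaScreen (680 nm excitation).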

[14] = target: Cytochrome P450 3A4 (Homo sapiens) (UniProt P08684); assay: qHTS Assay for Inhibitors and Substrates of Cytochrome P450 3A4 (AID 884; active means well fitted curve in the direction sought with a large enough effect; an effect the other way counts as inactive or inconclusive; further: potency means the concentration at half of the fitted maximal effect; nearly all actives have a fitted effect of over 50% in size); settings: recombinant CYP3A4, Luciferin-PPXE luminescence; series mostly up to 57.1 µM
How it was run: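 Luminescent readout of luciferin produced by CYP3A4 (20 nM) dealkylation of Luciferin-PPXE, 25 uM (its KM). NADPH-driven reaction ran 60 min at RT after 10 min compound preincubation; data scaled to 57 uM ketoconazole as 100% inhibition.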

[15] = target: Cytochrome P450 3A4 (Homo sapiens) (UniProt P08684); assay: qHTS Assay for Activators of Cytochrome P450 3A4 (AID 885; active means well fitted curve in the direction sought with a large enough effect; an effect the other way counts as inactive or inconclusive; further: nearly all actives have a fitted effect of over 65% in size); settings: recombinant CYP3A4, Luciferin-PPXE luminescence, 60 min; series mostly up to 57.1 µM
How it was run: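 Activators are scored by enhanced luminescence from CYP3A4 conversion of luciferin-PPXE (25uM, equal to KM) to luciferin, after 60 min at RT with an NADPH-regenerating system.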

[16] = target: Ubiquitin carboxyl-terminal hydrolase 1 (Homo sapiens) (UniProt O94782); assay: Inhibitors of USP1/UAF1: Pilot qHTS (AID 504865; active means well fitted curve in the direction sought with a large enough effect; an effect the other way counts as inactive or inconclusive;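 further: rhodamine fluorescence freed from ubiquitin-rhodamine substrate followed over time; top concentration of the series differs between compounds; on the % scale 0 is the no-effect control and ±100 the full control effect; nearly all actives have a fitted effect of over 35% in size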); settings: purified USP1/UAF1, Ub-rhodamine cleavage fluorescence; series mostly up to 54.9 µM
How it was run: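 Enzyme-free wells gave the negative control, while test wells held 1nM USP1/UAF1 preincubated with compound for 15 min at room temperature. Ub-Rho at 150nM final started the reaction, and fluorescence at 480/540 nm was recorded kinetically.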

[17] = qHTS Assay for Identification of Small Molecule Agonists for Hypoxia Response Element Signaling Pathway (AID 914; active means well fitted activation curve with a large enough effect in the signal ratio, with a control signal flat, not every such curve was filed as active; the % refers to the signal ratio; further: % of control where 0% means no effect); settings: ME-180 (cervical carcinoma) HRE-bla reporter, beta-lactamase ratio, CoCl2, 17 h; activation: stronger effect = higher value
How it was run: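 AC50 values come from titration-series %Activity, taken as the 460/530nm ratio of CCF4 fluorescence (excitation 405nm). CellSensor HRE-bla ME-180 cells were treated 17 hours at 37 C with compound plus an EC50 level of CoCl2.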

[18] = target: Cytochrome P450 2C19 (Homo sapiens) (UniProt P33261); assay: qHTS Assay for Inhibitors and Substrates of Cytochrome P450 2C19 (AID 899; active means well fitted curve in the direction sought with a large enough effect; an effect the other way counts as inactive or inconclusive; further: potency means the concentration at half of the fitted maximal effect; nearly all actives have a fitted effect of over 60% in size); settings: recombinant CYP2C19, luciferin-H EGE luminescence; series mostly up to 57.1 µM
How it was run: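 Human CYP2C19 (5nM) with Luciferin-H EGE at 10uM (its KM) in 50mM KPO4 was preincubated with compound for 10 min at 37C. NADPH regeneration started a 60 min 37C reaction. Luciferin was read by luminescence, normalized to 57uM ketoconazole.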

[19] = measured here: cell count channel max response
[20] = measured here: lipid channel max response

Chain of Lysosomal acid glucosylceramidase (Homo sapiens) (P04062 whole entry, looked up): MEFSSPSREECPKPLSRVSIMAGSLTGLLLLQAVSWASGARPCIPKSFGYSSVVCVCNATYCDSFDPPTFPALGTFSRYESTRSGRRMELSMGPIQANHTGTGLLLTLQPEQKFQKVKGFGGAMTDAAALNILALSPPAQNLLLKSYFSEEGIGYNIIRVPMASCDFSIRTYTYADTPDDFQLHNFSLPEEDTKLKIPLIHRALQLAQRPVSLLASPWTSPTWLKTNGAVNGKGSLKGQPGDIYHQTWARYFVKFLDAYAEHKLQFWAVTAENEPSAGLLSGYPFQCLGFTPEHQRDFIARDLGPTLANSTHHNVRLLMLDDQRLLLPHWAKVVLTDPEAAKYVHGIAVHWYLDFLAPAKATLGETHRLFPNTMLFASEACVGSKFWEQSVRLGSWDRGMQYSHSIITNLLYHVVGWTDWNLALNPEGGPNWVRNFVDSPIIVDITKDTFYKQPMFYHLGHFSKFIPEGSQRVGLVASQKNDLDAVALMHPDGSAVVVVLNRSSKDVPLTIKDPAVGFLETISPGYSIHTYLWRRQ
Chain of Cytochrome P450 3A4 (Homo sapiens) (P08684 whole entry, looked up): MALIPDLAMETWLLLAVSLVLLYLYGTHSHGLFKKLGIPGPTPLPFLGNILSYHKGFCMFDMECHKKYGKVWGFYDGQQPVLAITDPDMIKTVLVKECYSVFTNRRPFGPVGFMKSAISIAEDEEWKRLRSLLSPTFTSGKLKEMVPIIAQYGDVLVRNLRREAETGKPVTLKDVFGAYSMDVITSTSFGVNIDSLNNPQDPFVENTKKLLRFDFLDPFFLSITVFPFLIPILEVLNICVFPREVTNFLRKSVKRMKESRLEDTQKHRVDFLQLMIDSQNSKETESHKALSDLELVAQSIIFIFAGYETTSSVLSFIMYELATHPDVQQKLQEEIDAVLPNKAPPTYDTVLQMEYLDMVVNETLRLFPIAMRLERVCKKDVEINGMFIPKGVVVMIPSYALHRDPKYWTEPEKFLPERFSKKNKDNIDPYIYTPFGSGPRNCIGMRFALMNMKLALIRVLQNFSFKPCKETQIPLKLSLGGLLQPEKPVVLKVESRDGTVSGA
Chain of Glucocorticoid receptor (Homo sapiens) (P04150 whole entry, looked up, the tested form may be a part): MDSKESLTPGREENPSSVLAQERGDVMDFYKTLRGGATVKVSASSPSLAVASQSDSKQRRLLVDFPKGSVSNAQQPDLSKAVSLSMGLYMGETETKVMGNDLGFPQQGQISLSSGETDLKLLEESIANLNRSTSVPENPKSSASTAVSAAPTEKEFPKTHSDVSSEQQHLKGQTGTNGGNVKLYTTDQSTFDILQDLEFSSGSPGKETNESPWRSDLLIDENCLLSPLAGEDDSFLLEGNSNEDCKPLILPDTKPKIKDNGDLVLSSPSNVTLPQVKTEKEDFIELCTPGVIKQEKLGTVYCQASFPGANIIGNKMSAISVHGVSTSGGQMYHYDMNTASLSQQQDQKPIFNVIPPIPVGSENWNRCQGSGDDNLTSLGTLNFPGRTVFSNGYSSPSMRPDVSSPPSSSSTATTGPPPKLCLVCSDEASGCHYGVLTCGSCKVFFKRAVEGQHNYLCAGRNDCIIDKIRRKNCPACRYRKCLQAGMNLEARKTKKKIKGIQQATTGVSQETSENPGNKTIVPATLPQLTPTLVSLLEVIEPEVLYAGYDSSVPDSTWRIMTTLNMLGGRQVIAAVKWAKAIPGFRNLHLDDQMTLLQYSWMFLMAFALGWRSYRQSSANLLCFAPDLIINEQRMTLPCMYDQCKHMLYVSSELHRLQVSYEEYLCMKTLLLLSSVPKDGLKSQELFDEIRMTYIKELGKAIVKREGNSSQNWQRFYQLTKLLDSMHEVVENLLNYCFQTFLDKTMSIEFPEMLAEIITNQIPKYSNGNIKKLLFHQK
Chain of 3',5'-cyclic-AMP phosphodiesterase 4B (Homo sapiens) (Q07343 whole entry, looked up): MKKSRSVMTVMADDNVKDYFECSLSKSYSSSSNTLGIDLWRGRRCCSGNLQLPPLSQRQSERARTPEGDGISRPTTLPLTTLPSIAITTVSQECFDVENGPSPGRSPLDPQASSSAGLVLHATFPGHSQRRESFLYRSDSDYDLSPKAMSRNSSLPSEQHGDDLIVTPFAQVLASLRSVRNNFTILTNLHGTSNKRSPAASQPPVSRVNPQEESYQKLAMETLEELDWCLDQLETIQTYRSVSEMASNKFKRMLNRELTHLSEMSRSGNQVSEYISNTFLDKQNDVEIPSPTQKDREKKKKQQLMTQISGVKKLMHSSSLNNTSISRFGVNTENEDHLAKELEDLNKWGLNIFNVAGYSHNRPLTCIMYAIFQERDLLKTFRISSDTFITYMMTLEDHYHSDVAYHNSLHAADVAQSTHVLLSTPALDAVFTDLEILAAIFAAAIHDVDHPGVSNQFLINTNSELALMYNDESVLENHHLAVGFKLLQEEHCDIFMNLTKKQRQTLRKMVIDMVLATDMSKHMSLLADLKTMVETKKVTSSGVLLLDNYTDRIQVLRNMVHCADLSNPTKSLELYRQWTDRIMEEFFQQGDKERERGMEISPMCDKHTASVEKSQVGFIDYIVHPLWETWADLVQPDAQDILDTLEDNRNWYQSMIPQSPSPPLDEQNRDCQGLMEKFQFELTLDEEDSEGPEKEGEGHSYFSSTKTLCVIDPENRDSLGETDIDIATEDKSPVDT
Chain of Cytochrome P450 1A2 (Homo sapiens) (P05177 whole entry, looked up): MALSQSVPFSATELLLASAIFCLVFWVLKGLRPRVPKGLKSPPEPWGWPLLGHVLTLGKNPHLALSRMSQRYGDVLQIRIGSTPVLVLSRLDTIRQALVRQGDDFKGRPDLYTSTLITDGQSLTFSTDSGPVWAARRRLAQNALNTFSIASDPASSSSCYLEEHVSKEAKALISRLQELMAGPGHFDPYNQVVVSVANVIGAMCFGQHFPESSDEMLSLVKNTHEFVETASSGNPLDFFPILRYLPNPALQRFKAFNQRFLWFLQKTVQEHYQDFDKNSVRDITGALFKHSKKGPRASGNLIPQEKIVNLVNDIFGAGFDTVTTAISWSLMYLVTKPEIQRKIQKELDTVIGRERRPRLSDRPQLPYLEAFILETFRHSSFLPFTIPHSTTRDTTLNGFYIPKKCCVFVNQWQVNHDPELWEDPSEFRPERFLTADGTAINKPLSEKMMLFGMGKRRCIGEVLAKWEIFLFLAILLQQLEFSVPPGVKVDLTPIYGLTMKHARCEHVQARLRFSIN
Chain of Ubiquitin carboxyl-terminal hydrolase 1 (Homo sapiens) (O94782 whole entry, looked up): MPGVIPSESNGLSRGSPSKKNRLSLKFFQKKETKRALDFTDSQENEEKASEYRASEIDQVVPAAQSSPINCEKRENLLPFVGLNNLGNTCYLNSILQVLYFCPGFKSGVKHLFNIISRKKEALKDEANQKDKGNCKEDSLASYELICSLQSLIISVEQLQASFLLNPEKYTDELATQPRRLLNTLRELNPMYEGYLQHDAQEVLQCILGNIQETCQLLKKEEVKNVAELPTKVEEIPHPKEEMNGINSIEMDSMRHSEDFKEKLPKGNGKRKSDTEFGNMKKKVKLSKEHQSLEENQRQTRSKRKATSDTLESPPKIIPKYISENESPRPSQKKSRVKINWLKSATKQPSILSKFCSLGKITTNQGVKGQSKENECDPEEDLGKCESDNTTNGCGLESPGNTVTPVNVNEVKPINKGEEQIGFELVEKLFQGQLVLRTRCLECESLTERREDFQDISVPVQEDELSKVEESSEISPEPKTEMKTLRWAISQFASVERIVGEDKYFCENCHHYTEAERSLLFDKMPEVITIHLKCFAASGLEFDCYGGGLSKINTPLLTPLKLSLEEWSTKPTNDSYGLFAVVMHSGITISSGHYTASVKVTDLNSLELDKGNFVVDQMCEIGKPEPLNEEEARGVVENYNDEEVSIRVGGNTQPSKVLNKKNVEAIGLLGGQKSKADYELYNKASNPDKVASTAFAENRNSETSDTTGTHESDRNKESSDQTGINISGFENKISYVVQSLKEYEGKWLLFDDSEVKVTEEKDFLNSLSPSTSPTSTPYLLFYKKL
Chain of Cytochrome P450 2C19 (Homo sapiens) (P33261 whole entry, looked up): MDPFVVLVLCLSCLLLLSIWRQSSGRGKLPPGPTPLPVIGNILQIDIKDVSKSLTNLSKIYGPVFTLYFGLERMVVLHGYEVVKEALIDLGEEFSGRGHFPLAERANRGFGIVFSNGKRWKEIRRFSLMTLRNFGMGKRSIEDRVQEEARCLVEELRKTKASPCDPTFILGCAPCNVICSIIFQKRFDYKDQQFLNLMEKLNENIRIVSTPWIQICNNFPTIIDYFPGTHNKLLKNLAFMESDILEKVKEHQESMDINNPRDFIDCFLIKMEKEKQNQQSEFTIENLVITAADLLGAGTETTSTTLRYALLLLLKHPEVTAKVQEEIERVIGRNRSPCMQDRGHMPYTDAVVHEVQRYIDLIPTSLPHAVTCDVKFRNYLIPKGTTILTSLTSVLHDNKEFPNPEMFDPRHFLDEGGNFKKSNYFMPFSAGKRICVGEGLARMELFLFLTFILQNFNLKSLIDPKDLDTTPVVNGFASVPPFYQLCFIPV

CN1CCN(c2cc(-c3ccccc3C(F)(F)F)ncn2)CC1
active: Potency [3] 12.6 µM
20.3%: max response [11, 19]
inactive: Potency [1] > 11.4 µM | activity change, negative = inhibition [2] 8.33% | activity change, negative = inhibition [4] -29.9% | activity, negative = inhibition [5] 8.15% | Potency [6] > 46 µM | Potency [7] > 46 µM | Potency [8] | outcome [9] | outcome [10] | activity change, negative = inhibition [11] 9.46% | Potency [12]
26.3%: max response [11, 20]

c1cncc(-c2cncnc2-n2ccnc2)c1
17.5%: max response [11, 20]
active: Potency [3] 20 µM | Potency [14] 7.94 µM
inactive: Potency [1] > 11.4 µM | activity change, negative = inhibition [2] 7.52% | activity change, negative = inhibition [4] -6.63% | activity, negative = inhibition [5] 0.845% | Potency [7] > 46 µM | outcome [13] | Potency [8] | Potency [15] | outcome [9] | outcome [10] | activity change, negative = inhibition [11] 7.84% | Potency [16] | Potency [12]
7.56%: max response [11, 19]

COc1ccc(Oc2ncc3ncc(=O)n(C[C@H]4CCCO4)c3n2)cc1
inactive: Potency [1] > 11.4 µM | activity change, negative = inhibition [2] -24.4% | activity change, negative = inhibition [4] -8.98% | activity, negative = inhibition [5] -26.1% | Potency [6] > 9.22 µM | Potency [7] > 46 µM | outcome [13] | Potency [8] | Potency [15] | activation [17] -21.9% | activity change, negative = inhibition [11] -4.96% | Potency [12]
9.86%: max response [11, 19]
2.03%: max response [11, 20]
active: Potency [3] 6.31 µM

COc1ccc(NC(=O)N2CC3(CCN(C(=O)c4ccco4)CC3)C2)cc1
8.8%: max response [11, 20]
0.813%: max response [11, 19]
inactive: Potency [1] > 11.4 µM | activity change, negative = inhibition [2] -4.09% | Potency [3] | activity change, negative = inhibition [4] 3.69% | activity, negative = inhibition [5] -3.56% | Potency [7] > 46 µM | outcome [13] | activity change, negative = inhibition [11] 5.26% | Potency [12]

CC(=O)NCCNc1nc(-c2ccccc2Cl)nc2ccccc12
inactive: Potency [1] > 11.4 µM | activity change, negative = inhibition [2] 22.6% | activity change, negative = inhibition [4] -5.34% | activity, negative = inhibition [5] -10.3% | Potency [6] > 46 µM | Potency [7] > 46 µM | outcome [13] | Potency [8] | Potency [15] | outcome [9] | activation [17] 19.9% | outcome [10] | activity change, negative = inhibition [11] 8.12% | Potency [12]
active: Potency [3] 7.94 µM | Potency [18] 3.98 µM
11.5%: max response [11, 19]
20.7%: max response [11, 20]

COCC(=O)N1CCC2(CCCN(C(=O)Nc3cccc(F)c3)C2)CC1
14.2%: max response [11, 20]
4.52%: max response [11, 19]
inactive: Potency [1] > 11.4 µM | activity change, negative = inhibition [2] -4.55% | Potency [3] | activity change, negative = inhibition [4] 3.84% | activity, negative = inhibition [5] -4.68% | Potency [7] > 46 µM | outcome [13] | activity change, negative = inhibition [11] 7.2% | Potency [12]
